In PubChem BioAssay (EPA / NIEHS):
Activity calls are given as the source filed them. Rule for the calls: active = hit-call score of the fitted dose curve at least 0.9, where 1 is the maximum; inactive = score below 0.9.

What was measured:
[1] = read-out: Tumor necrosis factor receptor superfamily member 6 (Homo sapiens) (UniProt P25445); experiment: LTEA_HepaRG_FAS: Life Technologies and Expression Analysis (LTEA) Assay for Fas cell surface death receptor (FAS) using HepaRG (AID 2283447); conditions: mRNA level, 48 h; actives raise or lower the signal
Method in brief: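 Differentiated HepaRG cells in serum-free induction medium were exposed 48 h to 8 half-log concentrations up to 100 uM in 0.5% DMSO, in duplicate. FAS mRNA was measured by qRT-PCR normalised to ACTB, GAPDH and POLR2A; bidirectional fit versus DMSO.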

[2] = read-out: Fatty acid synthase (Homo sapiens) (UniProt P49327); experiment: LTEA_HepaRG_FASN: Life Technologies and Expression Analysis (LTEA) Assay for Fatty Acid Synthase (FASN) using HepaRG (AID 2283448); conditions: mRNA level, 48 h; actives raise or lower the signal
Method in brief: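 Transcript-level assay: HepaRG liver cells are treated for 48 h across an eight-point range topping at 100 uM, and FASN mRNA, normalized to three housekeeping genes, is compared with DMSO controls in both directions.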

[3] = read-out: Cyclin D2 (CCND2), CCND2 (gene 894); experiment: LTEA_HepaRG_CCND2: Life Technologies and Expression Analysis (LTEA) Assay for Cyclin D2 (CCND2) using HepaRG (AID 2283449); conditions: mRNA level, 48 h; actives raise or lower the signal;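 note: CCND2 transcript measured by TaqMan qRT-PCR and normalised to three housekeeping genes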
Method in brief: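 Chemicals in 0.5% DMSO, eight half-log concentrations from 100 uM top, were applied in duplicate for 48 h to human HepaRG cells in serum-free induction medium. CCND2 mRNA by TaqMan qRT-PCR, normalised to ACTB/GAPDH/POLR2A; bidirectional fit versus DMSO.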

[4] = read-out: Cyclin Dependent Kinase Inhibitor 1A (CDKN1A), CDKN1A (gene 1026); experiment: LTEA_HepaRG_CDKN1A: Life Technologies and Expression Analysis (LTEA) Assay for Cyclin Dependent Kinase Inhibitor 1A (CDKN1A) using HepaRG (AID 2283450); conditions: mRNA level, 48 h; actives raise or lower the signal
Method in brief: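 Expression quantified by Fluidigm qRT-PCR with ACTB, GAPDH and POLR2A normalization, fitted bidirectionally against 0.5% DMSO. Cells: HepaRG, plated 48 h then treated 48 h in serum-free induction medium, top concentration 100 uM with half-log dilutions.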

[5] = read-out: Cyclin D1 (CCND1), CCND1 (gene 595); experiment: LTEA_HepaRG_CCND1: Life Technologies and Expression Analysis (LTEA) Assay for Cyclin D1 (CCND1) using HepaRG (AID 2283451); conditions: mRNA level, 48 h; actives raise or lower the signal;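 for AC50: TaqMan qRT-PCR transcript level normalised to ACTB GAPDH and POLR2A housekeeping genes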
Method in brief: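 Expression of CCND1 was quantified by qRT-PCR on Fluidigm arrays using ACTB, GAPDH and POLR2A as reference genes. HepaRG cultures, plated 48 h beforehand, were dosed for 48 h at up to 100 uM (half-log, 8 points) in 0.5% DMSO.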

[6] = read-out: flavin-containing dimethylaniline monooxygenases 3 (FMO3), FMO3 (gene 2328); experiment: LTEA_HepaRG_FMO3: Life Technologies and Expression Analysis (LTEA) Assay for flavin-containing dimethylaniline monooxygenases 3 (FMO3) using HepaRG (AID 2283453); conditions: mRNA level, 48 h; actives raise or lower the signal
Method in brief: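 HepaRG, 48 h exposure, 8-pt half-log series from 100 uM, 0.5% DMSO vehicle, duplicates; FMO3 transcript by Fluidigm TaqMan qRT-PCR, housekeeping-normalized; gain/loss fit vs DMSO.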

[7] = read-out: Cytochrome P450 (CYP1A1), CYP1A1 (gene 1543); experiment: LTEA_HepaRG_CYP1A1: Life Technologies and Expression Analysis (LTEA) Assay for Cytochrome P450 (CYP1A1) using HepaRG (AID 2283454); conditions: mRNA level, 48 h; actives raise or lower the signal
Method in brief: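 CYP1A1 transcript levels measured by Fluidigm qRT-PCR against three housekeeping genes, 48 h after chemical dosing of human HepaRG cells (highest concentration 100 uM, half-log steps, 0.5% DMSO vehicle). Gain or loss of signal fitted relative to DMSO.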

[8] = read-out: CFLAR gene, CFLAR (gene 8837); experiment: LTEA_HepaRG_CFLAR: Life Technologies and Expression Analysis (LTEA) Assay for CFLAR gene using HepaRG (AID 2283455); conditions: mRNA level, 48 h; actives raise or lower the signal
Method in brief: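 Differentiated HepaRG cells in serum-free induction medium were exposed 48 h in duplicate to eight half-log concentrations up to 100 uM in 0.5% DMSO; mRNA measured by TaqMan qRT-PCR, normalized to ACTB, GAPDH, POLR2A; bidirectional fitting versus DMSO.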

[9] = read-out: Forkhead box O1 (FOXO1), FOXO1 (gene 2308); experiment: LTEA_HepaRG_FOXO1: Life Technologies and Expression Analysis (LTEA) Assay for Forkhead box O1 (FOXO1) using HepaRG (AID 2283456); conditions: mRNA level, 48 h; actives raise or lower the signal
Method in brief: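 Differentiated HepaRG cells, in serum-free induction medium with 0.5% DMSO, exposed 48 h in duplicate to 8-point half-log series from 100 uM. FOXO1 mRNA measured by TaqMan qRT-PCR, normalized to ACTB, GAPDH, POLR2A; bidirectional fit versus DMSO.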

[10] = read-out: Forkhead box O3 (FOXO3), FOXO3 (gene 2309); experiment: LTEA_HepaRG_FOXO3: Life Technologies and Expression Analysis (LTEA) Assay for Forkhead box O3 (FOXO3) using HepaRG (AID 2283459); conditions: mRNA level, 48 h; actives raise or lower the signal
Method in brief: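 Differentiated human HepaRG cells, 48 h post-plating, exposed in duplicate for 48 h in serum-free induction medium; 8-point half-log series from 100 uM in 0.5% DMSO. FOXO3 mRNA by TaqMan qRT-PCR, normalized to ACTB/GAPDH/POLR2A; bidirectional fit versus DMSO.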

[11] = read-out: ABC Transporter (ABCB1), ABCB1 (gene 5243); experiment: LTEA_HepaRG_ABCB1: Life Technologies and Expression Analysis (LTEA) Assay for ABC Transporter (ABCB1) using HepaRG (AID 2283460); conditions: mRNA level, 48 h; actives raise or lower the signal
Method in brief: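 HepaRG cells exposed in duplicate for 48 h in serum-free induction medium to eight half-log concentrations up to 100 uM in 0.5% DMSO. ABCB1 mRNA quantified by qRT-PCR, normalised to ACTB, GAPDH and POLR2A; fitted bidirectionally versus DMSO.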

[12] = read-out: growth arrest and DNA damage 45 (GADD45B), GADD45B (gene 4616); experiment: LTEA_HepaRG_GADD45B: Life Technologies and Expression Analysis (LTEA) Assay for growth arrest and DNA damage 45 (GADD45B) using HepaRG (AID 2283461); conditions: mRNA level, 48 h; actives raise or lower the signal
Method in brief: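 Transcript level quantified by Fluidigm TaqMan qRT-PCR with three housekeeping genes for normalization, analyzed for up- or down-regulation against 0.5% DMSO. HepaRG cultures dosed 48 h at eight half-log concentrations up to 100 uM, duplicates.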

[13] = CEETOX_H295R_OHPROG: CeeTox H295R High-throughput Steroidogenesis Assay for OH-Progesterone (OHPROG) (AID 2283435); conditions: actives raise or lower the signal;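 for AC50: human adrenal H295R cells primed 48 h with 10 µM forskolin; 17alpha-hydroxyprogesterone secreted into medium measured by HPLC-MS/MS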
Method in brief: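 Secreted 17alpha-hydroxyprogesterone is read by tandem MS from media of forskolin-primed H295R cells dosed with chemical for 48 h. Activity is fitted in both directions against DMSO baseline; cytotoxic concentrations are re-tested diluted.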

[14] = CEETOX_H295R_PROG: CeeTox H295R High-throughput Steroidogenesis Assay for Progesterone (PROG) (AID 2283442); conditions: actives raise or lower the signal;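 for AC50: human H295R adrenal cells primed with 10 µM forskolin before dosing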
Method in brief: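 Progesterone secreted by human H295R cells was measured by LC-MS/MS following 48 h chemical exposure at 0.1% DMSO, preceded by 48 h forskolin (10 uM) stimulation. Same-well MTT viability; cytotoxic concentrations diluted 10- or 100-fold and retested.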

[15] = CEETOX_H295R_CORTIC: CeeTox H295R High-throughput Steroidogenesis Assay for Corticosterone (CORTIC) (AID 2283437); conditions: actives raise or lower the signal;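 note: corticosterone secreted into medium quantified by mass spectrometry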;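 for AC50: human H295R adrenal cells prestimulated with forskolin before chemical exposure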
Method in brief: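 H295R adrenal cells prestimulated 48 hours with 10 uM forskolin, then exposed 48 hours to chemical in 0.1% DMSO. Corticosterone in medium measured by HPLC-MS/MS after MTBE extraction; MTT viability in the same wells; bidirectional fit versus DMSO.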

[16] = CEETOX_H295R_CORTISOL: CeeTox H295R High-throughput Steroidogenesis Assay for Cortisol (AID 2283438); conditions: actives raise or lower the signal
Method in brief: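 Human adrenocortical H295R cells (passage ≤10) received test chemicals for 48 h after forskolin priming. Secreted cortisol was measured by LC-MS/MS.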

[17] = CEETOX_H295R_DOC: CeeTox H295R High-throughput Steroidogenesis Assay for DOC (AID 2283439); conditions: actives raise or lower the signal
Method in brief: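 Secreted DOC was quantified from H295R media by HPLC-MS/MS after 48 h chemical exposure following 48 h forskolin (10 uM) prestimulation. Values were fitted in both directions relative to DMSO, the negative control and baseline.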

[18] = CEETOX_H295R_ESTRONE: CeeTox H295R High-throughput Steroidogenesis Assay for Estrone (AID 2283441); conditions: actives raise or lower the signal;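 note: estrone secreted into medium measured by LC-MS/MS after dansyl derivatization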
Method in brief: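 H295R cells; 48 h forskolin (10 uM) prestimulation; 48 h compound exposure, 0.1% DMSO final. Medium estrone: MTBE extraction, dansyl derivatization, HPLC-MS/MS. Bidirectional fit vs DMSO.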

[19] = CEETOX_H295R_ANDR: CeeTox H295R High-throughput Steroidogenesis Assay for Androstenedione (ANDR) (AID 2283436); conditions: actives raise or lower the signal
Method in brief: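 H295R cells, following OECD 456 with minor changes, exposed to chemicals for 48 h. Androstenedione in the medium was quantified by HPLC-MS/MS after MTBE extraction. Fitting was bidirectional versus DMSO; chemicals were diluted until MTT viability was ≥70%.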

[20] = CEETOX_H295R_TESTO: CeeTox H295R High-throughput Steroidogenesis Assay for Testosterone (TESTO) (AID 2283457); conditions: actives raise or lower the signal;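 note: cells exposed to chemicals for 48 h before medium collection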
Method in brief: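 Testosterone secreted into the medium over 48 h by H295R cells (maximum passage 10) was quantified by LC-MS/MS after MTBE extraction. Fitted in both directions against DMSO, with concentrations diluted until MTT viability was ≥70%.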

Measured: AC50

Fatty acid synthase (Homo sapiens), sequence (P49327 whole entry, looked up): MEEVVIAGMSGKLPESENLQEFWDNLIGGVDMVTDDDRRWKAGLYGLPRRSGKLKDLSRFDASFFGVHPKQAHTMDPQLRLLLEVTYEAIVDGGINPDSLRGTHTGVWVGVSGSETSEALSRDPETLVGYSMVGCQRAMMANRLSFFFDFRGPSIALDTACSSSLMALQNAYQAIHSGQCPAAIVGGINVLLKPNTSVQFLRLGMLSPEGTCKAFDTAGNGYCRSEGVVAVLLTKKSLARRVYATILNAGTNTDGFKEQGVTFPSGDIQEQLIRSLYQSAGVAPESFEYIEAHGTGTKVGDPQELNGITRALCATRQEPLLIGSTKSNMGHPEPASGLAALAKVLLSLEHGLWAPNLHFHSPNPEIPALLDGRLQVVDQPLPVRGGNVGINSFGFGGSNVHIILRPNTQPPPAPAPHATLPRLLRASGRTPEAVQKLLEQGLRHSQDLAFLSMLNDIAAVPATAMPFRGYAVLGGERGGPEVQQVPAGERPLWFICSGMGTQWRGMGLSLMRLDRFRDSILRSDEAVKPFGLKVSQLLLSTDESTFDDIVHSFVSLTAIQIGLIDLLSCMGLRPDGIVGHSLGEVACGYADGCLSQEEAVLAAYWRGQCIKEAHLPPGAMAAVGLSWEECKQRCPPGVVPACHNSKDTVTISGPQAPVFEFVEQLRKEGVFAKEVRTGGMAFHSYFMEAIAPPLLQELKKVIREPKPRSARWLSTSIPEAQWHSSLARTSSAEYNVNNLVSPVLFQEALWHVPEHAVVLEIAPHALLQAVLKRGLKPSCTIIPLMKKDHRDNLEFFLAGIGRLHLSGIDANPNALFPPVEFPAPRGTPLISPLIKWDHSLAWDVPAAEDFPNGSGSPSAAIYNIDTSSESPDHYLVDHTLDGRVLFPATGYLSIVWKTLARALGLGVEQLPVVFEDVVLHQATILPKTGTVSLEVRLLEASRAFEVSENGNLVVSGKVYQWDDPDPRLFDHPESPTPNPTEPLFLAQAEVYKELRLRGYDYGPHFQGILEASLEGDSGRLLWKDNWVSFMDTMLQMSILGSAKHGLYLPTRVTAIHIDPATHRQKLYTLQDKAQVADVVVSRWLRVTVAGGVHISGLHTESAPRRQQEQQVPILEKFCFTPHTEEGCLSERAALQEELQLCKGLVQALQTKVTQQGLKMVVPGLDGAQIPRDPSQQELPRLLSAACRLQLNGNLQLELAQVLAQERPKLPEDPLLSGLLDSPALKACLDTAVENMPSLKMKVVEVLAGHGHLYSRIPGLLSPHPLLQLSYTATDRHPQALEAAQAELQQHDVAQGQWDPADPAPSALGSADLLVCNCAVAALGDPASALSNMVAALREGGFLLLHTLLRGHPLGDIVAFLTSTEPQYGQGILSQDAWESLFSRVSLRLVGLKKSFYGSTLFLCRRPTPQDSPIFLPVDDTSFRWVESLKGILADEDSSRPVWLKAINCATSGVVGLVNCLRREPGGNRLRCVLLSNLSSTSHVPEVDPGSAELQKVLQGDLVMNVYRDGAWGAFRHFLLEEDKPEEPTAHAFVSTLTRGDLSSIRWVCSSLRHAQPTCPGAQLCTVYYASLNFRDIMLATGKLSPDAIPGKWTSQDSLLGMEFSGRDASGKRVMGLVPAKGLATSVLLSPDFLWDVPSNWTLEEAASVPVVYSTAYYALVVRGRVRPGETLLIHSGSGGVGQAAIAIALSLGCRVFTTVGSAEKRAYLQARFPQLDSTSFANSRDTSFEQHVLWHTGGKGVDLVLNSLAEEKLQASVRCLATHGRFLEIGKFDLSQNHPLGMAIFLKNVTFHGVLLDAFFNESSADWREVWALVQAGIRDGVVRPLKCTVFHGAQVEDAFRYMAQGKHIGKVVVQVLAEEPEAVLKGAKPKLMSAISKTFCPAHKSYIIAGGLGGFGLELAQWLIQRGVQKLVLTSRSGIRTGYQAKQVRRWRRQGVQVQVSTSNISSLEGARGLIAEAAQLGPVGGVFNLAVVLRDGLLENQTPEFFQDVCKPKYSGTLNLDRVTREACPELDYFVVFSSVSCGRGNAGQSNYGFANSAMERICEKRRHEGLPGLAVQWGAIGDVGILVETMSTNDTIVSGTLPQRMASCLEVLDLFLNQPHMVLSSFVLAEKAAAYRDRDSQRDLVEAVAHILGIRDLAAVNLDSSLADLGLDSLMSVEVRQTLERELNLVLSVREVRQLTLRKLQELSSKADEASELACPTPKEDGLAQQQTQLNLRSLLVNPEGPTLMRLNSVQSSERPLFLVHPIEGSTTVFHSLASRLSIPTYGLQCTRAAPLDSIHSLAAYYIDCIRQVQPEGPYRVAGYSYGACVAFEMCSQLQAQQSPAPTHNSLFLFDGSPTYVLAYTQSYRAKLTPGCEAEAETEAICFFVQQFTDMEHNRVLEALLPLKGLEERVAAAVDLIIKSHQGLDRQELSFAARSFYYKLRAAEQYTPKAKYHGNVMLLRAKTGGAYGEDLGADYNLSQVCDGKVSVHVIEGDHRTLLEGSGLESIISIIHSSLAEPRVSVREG

O=C(O)C1(c2ccc3c(c2)OC[C@H](Cc2ccc(-c4ccccc4)cc2)[C@H]3O)CCCC1
inactive: [1] | [3] | [5] | [8] | [10] | [11]
active: [2] 50 µM | [4] 80.2 µM | [6] 81.8 µM | [7] 23.3 µM | [9] 50 µM | [12] 86.9 µM

Oc1c(Cl)cc(Cl)cc1Cl
active: [13] 66.5 µM | [14] 50 µM
inactive: [1] | [2] | [3] | [4] | [5] | [6] | [8] | [9] | [10] | [12]

C[C@]12CC[C@@H](O)C[C@@H]1CC[C@@H]1[C@@H]2CC[C@]2(C)C(=O)CC[C@@H]12
inactive: [16]
active: [13] 1.87 µM | [15] 1.98 µM | [17] 2.64 µM | [14] 3.65 µM

CC(C)=CC1C(C(=O)OCc2cccc(Oc3ccccc3)c2)C1(C)C (stereo not drawn)
inactive: [15] | [16] | [17] | [18]
active: [13] 26.9 µM | [14] 25.8 µM

Cc1cc(C(C)(C)c2ccc(O)c(C)c2)ccc1O
active: [19] 5 µM | [16] 5 µM | [17] 2.91 µM | [20] 5 µM
inactive: [13] | [15] | [14]

Clc1cccc(Cl)c1
active: [7] 78.1 µM
not listed: [13] | [14] | [15] | [16] | [17] | [18] | [19] | [20]
inactive: all other assays above

CN(C)C(=S)S
active: [7] 64.4 µM
inactive: [2] | [3] | [4] | [5] | [6] | [8] | [9] | [10] | [11] | [12]

CCCSP(=S)(OCC)Oc1ccc(SC)cc1 (stereo not drawn)
active: [13] 1.41 µM | [14] 6.35 µM
inactive: [18]

COc1ccc(N)cc1
active: [13] 31.7 µM | [14] 16.4 µM
inactive: [15] | [16] | [17]

Oc1cccc(-c2ccccc2)c1
inactive: [15] | [16] | [17] | [18]
active: [13] 9.06 µM | [14] 10 µM

CCCCCCCCCCCCc1cccc(S(=O)(=O)O)c1
active: [5] 45 µM | [7] 51.6 µM | [9] 16.1 µM | [10] 45 µM
inactive: [1] | [2] | [4] | [6] | [8] | [11] | [12]

OCCN(CCO)CCO
active: [7] 73.2 µM
not listed: [13] | [14] | [15] | [16] | [17] | [18] | [19] | [20]
inactive: all other assays above

CC(C)(COCC1CO1)COCC1CO1 (stereo not drawn)
inactive: [13] | [15] | [16] | [17] | [18] | [14]

CC(C)O.CC(C)O.OCCN(CCO)CCO.OCCN(CCO)CCO.[Ti]
not listed: [13] | [14] | [15] | [16] | [17] | [18] | [19] | [20]
inactive: all other assays above

Cc1cc(Cl)ccc1O
inactive: [15] | [16] | [17] | [14]
active: [13] 28.3 µM

CC(C)(C)c1cc([N+](=O)[O-])cc(C(C)(C)C)c1O
inactive: [13] | [18] | [14]

CCCCCCCCCCCCN(C)C
inactive: [13] | [15] | [16] | [17] | [18] | [14]

Nc1ccc(N)cc1
inactive: [13]

Oc1c(Br)cc(Br)cc1Br
inactive: [18]
active: [13] 36 µM | [14] 41.3 µM
